This excerpt belongs to a sample that is enriched for hits.
mcGAS MS inh – mouse cGAS inhibition by mass spec. inhibition, % at 12.5 µM. Q8C6L5. recombinant mouse cGAS, cGAMP by RapidFire MS. AID 1259397. 130,000 tested, 0.18% active;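 active means inhibition of cGAS enzyme activity at or above 60%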;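 further: enzyme stimulated by 45 bp dsDNA with ATP and GTP substrates; cGAMP share of summed cGAMP plus half ATP and half GTP signals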
Target sequence (Q8C6L5 whole entry, looked up): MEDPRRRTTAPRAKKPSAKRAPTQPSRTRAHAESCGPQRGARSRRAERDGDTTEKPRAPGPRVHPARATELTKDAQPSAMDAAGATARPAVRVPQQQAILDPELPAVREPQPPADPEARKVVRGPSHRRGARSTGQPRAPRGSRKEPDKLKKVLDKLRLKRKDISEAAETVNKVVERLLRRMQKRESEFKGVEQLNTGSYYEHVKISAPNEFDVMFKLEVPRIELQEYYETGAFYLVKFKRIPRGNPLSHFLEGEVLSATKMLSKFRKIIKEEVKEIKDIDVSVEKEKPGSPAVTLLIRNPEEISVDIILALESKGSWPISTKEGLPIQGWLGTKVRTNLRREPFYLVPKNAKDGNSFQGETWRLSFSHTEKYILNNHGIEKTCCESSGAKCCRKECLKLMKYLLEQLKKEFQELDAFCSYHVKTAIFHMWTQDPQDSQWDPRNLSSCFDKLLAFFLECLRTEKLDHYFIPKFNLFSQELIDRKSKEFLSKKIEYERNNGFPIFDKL
The depositor's hits bear a star; ! = repeats disagree.

SMILES	mcGAS MS inh
O=c1c2c3nc4ccccc4nc3n(CCc3ccccc3)c2ncn1C1CCCC1	-9
Cc1coc(-c2ccc(C)c(NC(=O)c3cccc(NS(C)(=O)=O)c3)c2)n1	-9
N#CCCCCS(=O)(=O)Nc1ccc(N2CCCC2)c(F)c1	63*
CC(C)C(NS(=O)(=O)c1ccc(S(=O)(=O)N2CCCCC2)cc1)c1nccn1C (stereo not given)	-3
Cn1cc(SCC(=O)N2CCc3ccccc32)c2ccccc21	-8
CCCCCC(C)n1[nH]c(=O)c2c(C)cc(C)nc21 (stereo not given)	13
Nc1cnc(-c2ccc(OC(F)(F)F)cc2)cn1	-9
C[n+]1c2cc(N)ccc2cc2ccc(N)cc21	99*!
S=c1nccc(-c2ccccc2)[nH]1	74*
O=C(CCc1nnc(Cc2ccc3c(c2)OCO3)o1)N1CCc2ccccc2C1	6
Cc1cc(C)c(C(=O)O)c(=O)[nH]1	-4
Cn1ccsc1=NC(=O)CNC(=O)Cc1cccc2ccccc12	-22
CN1CCN(C2CCN(C(=O)c3ccccc3)CC2)CC1C(=O)O (stereo not given)	11
CCOC(=O)c1nn(-c2ccccc2)c(=O)cc1OS(=O)(=O)c1cccs1	1
Cc1ccc(C(=O)Nc2ccc(S(=O)(=O)O)c3cc(S(=O)(=O)O)cc(S(=O)(=O)O)c23)cc1NC(=O)c1cccc(NC(=O)Nc2cccc(C(=O)Nc3cc(C(=O)Nc4ccc(S(=O)(=O)O)c5cc(S(=O)(=O)O)cc(S(=O)(=O)O)c45)ccc3C)c2)c1	93*
CCCCC(=O)Nc1ccc(N2CCOCC2)cc1	-6
O=C1NC2(CCOc3ccccc32)C(=O)N1Cc1coc(-c2cccs2)n1 (stereo not given)	95*
Cc1nnc2sc(-c3cccc(NC(=S)NC(=O)c4cc5ccccc5o4)c3)nn12	-5
S=c1nc(-c2ccccc2)c(-c2ccccc2)n[nH]1	-13
CC1Sc2ccc(-c3ccco3)cc2N(Cc2ccc(Cl)cc2)C1=O (stereo not given)	66*
Cc1cc(=O)[nH]c(CCn2cc(-c3ccc4c(c3)OCCO4)nn2)n1	5
COc1ccc(/C=C2\SC(=S)N(C3CCS(=O)(=O)C3)C2=O)cc1OC (stereo not given)	4
NC(=S)CC(=O)N1CCOCC1	-9
CCCCCCn1c(SC(C)C(C)=O)nc2c1c(=O)[nH]c(=O)n2C (stereo not given)	-8
O=C1Nc2ccc(Br)cc2/C1=c1/sc2n(c1=O)CCN=2	81*
SMILES	mcGAS MS inh
OCC1(Cc2ccccc2)CCCN(Cc2cn[nH]c2-c2cccc(F)c2)C1 (stereo not given)	-5
CCN(CC)CCNC(=O)c1cc(N2CCCCCC2)ccn1	-19
O=C1N(Cc2cccnc2)C[C@@H]2C[C@@H](c3ccc(OCc4ccccc4)cc3)N3CCC[C@@]123	-6
CN(C)S(=O)(=O)c1ccc2nc(/C(Cl)=C/c3ccccc3F)[nH]c2c1	6
O=c1oc2ccc(O)cc2c2c1NCCC2	-26
CC(C)c1cc(C2CCN(C(=O)C3=NN(C)C(=O)CC3)CC2)[nH]n1	78*
C=C(Br)CNC(=O)N1CCCN(C(=O)c2ccccc2Cl)CC1	-4
COCCN1CCN(C(=O)CCc2nnc(CCc3ccc(OC)cc3)o2)CC1	-2
Cc1cc(CNC(=O)c2cscn2)ccc1S(C)(=O)=O	-7
CCOC(=O)NNC(=O)c1cc(C)oc1C	-12
COCCOC(=O)C1=C(C)N(C)C(=O)NC1c1ccccc1[N+](=O)[O-] (stereo not given)	-8
CCN(CC)C(=S)SSC(=S)N(CC)CC	76*!
CCC1CN(Cc2csc(NC)n2)CCC(=O)N1Cc1ccccc1 (stereo not given)	1
CC(C)C(NS(=O)(=O)c1ccccc1)C(=O)N1CCN(c2cccc(Cl)c2)CC1 (stereo not given)	60*
O=C(NCC1(c2ccc(Cl)cc2)CC1)c1ccccc1C1CCNC1 (stereo not given)	-18
N[n+]1cnn(CC(=O)c2ccccc2Br)c1	98*
CCOC(=O)C1=C(C)NC(C)=C(C(=O)OC)C1c1cccc([N+](=O)[O-])c1 (stereo not given)	-13
CSc1nccc(N2CCC(n3cc(CN4CCC(O)C4)nn3)CC2)n1 (stereo not given)	7
CC(C)c1nc(NC(=O)c2cn(Cc3cccs3)nn2)n[nH]1	-5
COc1ccc(C2Nn3c(nnc3C3CC3)SC2C(=O)c2ccc(F)cc2)cc1 (stereo not given)	-3
Oc1oc(-c2cccc3ccccc23)nc1C=Nc1ccccc1Cl	1
OC[C@@H]1CCCN1Cc1csc(-c2ccc(Br)cc2)n1	4
O=c1/c(=C/c2ccc(N3CCOCC3)cc2)sc2nc3cc(Br)cnc3n12	81*
Cc1c(C)n2c3c(=O)[nH]c(=O)n(C)c3nc2n1CCCN1CCCCCC1	-8
Cc1cc(C(=O)NNC(=O)CCNC(=O)c2ccco2)c(C)o1	-7
SMILES	mcGAS MS inh
O=C(Cn1nc(-c2cccs2)oc1=O)Nc1cccc(Cl)c1	-11
CC1CCc2c(sc3ncn(CC(=O)Nc4ccccc4C(C)(C)C)c(=O)c23)C1 (stereo not given)	-3
O=C1CC(Sc2nc3ccccc3o2)C(=O)N1c1cccc(C(F)(F)F)c1 (stereo not given)	-6
O=S1(=O)NC(=NC2CCc3ccccc32)c2ccccc21 (stereo not given)	-5
O=C(O)C=Cc1ccc(Br)o1	-1
CSc1cccc(CN2CCN(Cc3ccccc3F)C(CCO)C2)c1 (stereo not given)	-3
CCn1cc(/C=N/NC(=O)c2ccc(C(C)(C)C)cc2)cn1	-3
Cc1ccc2c(c1)c(CNC(=O)c1ccccc1C1CCNC1)nn2C (stereo not given)	-19
CN(Cc1ncc[nH]1)Cc1cc(C(C)(C)C)ccc1O	4
COc1ccc(-c2nc(-c3ccccc3)c(-c3ccccc3)n2CC(=O)N2CCCC(O)C2)cc1 (stereo not given)	-11
NC(=O)c1c(NC(=O)CN2CCOCC2)sc2c1CCC2	-8
CC1=C(c2ccccc2)[N+](=O)C2(CCCC2)N1[O-]	64*
CCCOc1ccc(C2NC(=S)NC(C)=C2C(=O)OC)cc1 (stereo not given)	-3
O=C(c1ccccc1Cl)N1CCCC(OCCOc2ccccc2)C1 (stereo not given)	-2
CC(CC(=O)N1CCCC(c2n[nH]c(=S)n2C)C1)C1CCCCC1 (stereo not given)	-4
Cc1nc2nc(C)c(Br)c(=O)n2[nH]1	69*
O=C(c1cccc2ccccc12)c1nc2c(n1O)CCCC2	-5
O=C(O)CNC(=O)CN1C(=O)CSC1=S	13
O=C(c1c[nH]c(=O)c(Cl)c1)N1CCOC(COc2cccc(C(F)(F)F)c2)C1 (stereo not given)	-6
Cc1ncc(C)c(N2CC[C@@H](c3ccc4ccccc4c3)[C@H](O)C2)n1	-14
CCOc1ccc(C=C2C(=O)NC(=S)NC2=O)cc1OC	5
COC(=O)C1CCN(C(C)C(=O)N(C)CC(=O)Nc2ccc(C)cc2)CC1 (stereo not given)	21
COc1ccnc(Cn2nc(C3CCNCC3)n(-c3ccccc3)c2=O)c1	5
Cc1ccc(NS(=O)(=O)c2c(C)c(C)c(C)c(C)c2C)c(C)c1O	-2
Cc1ccc(CNC(=O)C2CCC(=O)N(Cc3ccccn3)C2)s1 (stereo not given)	-4
Cc1cc(=O)[nH]c(-n2nc(-c3cccs3)cc2NC(=O)C2CC(=O)N(c3ccccc3)C2)n1 (stereo not given)	0

Screens deposited in PubChem BioAssay by Fisher Drug Discovery Resource Center.
